Screening results (PubChem)
IMPase cell inh = IMPase inhibition in cells; P97697; CHO-M1 cells, IP1 accumulation, HTRF TR-FRET ratio; inhibition (IP1 accumulation), % at 46.1 µM; 120,000 tested, under 10 active; active means well fitted curve in the direction sought with a large enough effect in the signal ratio, not every such curve was filed as active; inconclusive means small, poorly fitted or top-dose-only effect, or a change in a side signal; inactive means no such curve, though single readings can be large or run the other way; the % refers to the signal ratio;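 further: cells stimulated with carbachol in lithium chloride buffer; plate controls were DMSO basal wells for no effect and reference inhibitor wells for full effect; higher means more IMPase inhibition seen as more IP1 and lower FRET ratio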
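CHO-M1 cells (CHO stably expressing M1 receptor), compound up to 46 uM final, stimulated with carbachol (50 uM as added) in buffer with 50mM LiCl, pH 7.4, 30 min at 37C. Cytosolic IP1 read by TR-FRET; AC50 from Hill fits.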
12-hLO inh = inhibitors of human 12-lipoxygenase (ALOX12); hit rate 0.12% among 150,000; purified 12-hLO, xylenol orange hydroperoxide absorbance; Potency, µM (titrated, usually from 57.1 µM), for inactives: at the top dose activity change, negative = inhibition, most hits filed as inhibitors; P18054; further: potency means the concentration at half of the fitted maximal effect; nearly all actives have a fitted effect of over 55% in size
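Xylenol orange chromogenic assay: hydroperoxide from 12hLO oxidises Fe(II), giving red-shifted Fe(III)-XO absorbance. Conditions: 150 nM enzyme, 40 uM arachidonic acid, 25 mM Hepes pH 7.0, 0.01% Triton X-100, 30 min, room temperature.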
NPSR antag = blocks cAMP signaling of the human neuropeptide S receptor. Q6W5P4. CHO-NPSR cells, cAMP TR-FRET, antagonist mode. Potency, µM (series often up to 38.3 µM), for inactives: at the highest dose activity change, negative = inhibition, actives largely listed as inhibitors. hit rate 1% among 220,000. AID 1461; further: potency means the concentration at half of the fitted maximal effect; nearly all actives have a fitted effect of over 50% in size
HPGD block = blocks human HPGD enzyme activity. purified HPGD, NADH fluorescence kinetic, PGE2 substrate. Potency, µM, for the others: at the top dose activity change, negative = inhibition, usual class: inhibitors. hit rate 4.3% among 150,000; active means well fitted inhibition curve with a large enough effect, not every such curve was filed as active; inconclusive means small, poorly fitted or top-dose-only effect, or another doubt; inactive means no such curve, though single readings can be large or run the other way; further: potency means the concentration at half of the fitted maximal effect
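NADH formation kinetics: reaction with 30 uM PGE2 and 1 mM NAD+ (final), 20 nM enzyme, Tris-HCl pH 8 with Tween 20, after 15 min compound preincubation at room temperature. Fluorescence change, last versus first of five reads.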
IMPase Li cell = IMPase inhibition in cells with lithium potentiation | CHO-M1 cells, IP1 TR-FRET (IP-One), carbachol + lithium | Potency, µM (highest dose often 59.4 µM), inactives show top-dose activity, negative = IMPase inhibition, actives largely listed as inhibitors | hit rate 0.35% among 210,000 | AID 1457;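 further: IP1 builds up when IMPase is blocked and the TR-FRET signal falls; potency means the concentration at half of the fitted maximal effect; plate controls were basal vehicle for no effect and high inhibitor control for full effect; nearly all actives have a fitted effect of over 50% in size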
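Lithium-sensitised IP1 accumulation assay; M1-expressing CHO cells treated 30 min at 37C with compound. Competitive antibody detection by time-resolved FRET followed a 10 min room-temperature lysis step.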
ALDH1A1 block = inhibitors of human aldehyde dehydrogenase 1A1; P00352; Purified ALDH1A1, NADH fluorescence, propionaldehyde substrate; Potency, µM (highest dose often 75.3 µM), for inactives: top-dose activity, negative = inhibition, actives largely listed as inhibitors; hit rate 7.3% among 220,000; active means well fitted inhibition curve with a large enough effect, not every such curve was filed as active; inconclusive means small, poorly fitted or top-dose-only effect, or another doubt; inactive means no such curve, though single readings can be large or run the other way;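 further: potency means the concentration at half of the fitted maximal effect; plate controls were no enzyme wells and a reference inhibitor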
Target sequence (P00352 whole entry, looked up): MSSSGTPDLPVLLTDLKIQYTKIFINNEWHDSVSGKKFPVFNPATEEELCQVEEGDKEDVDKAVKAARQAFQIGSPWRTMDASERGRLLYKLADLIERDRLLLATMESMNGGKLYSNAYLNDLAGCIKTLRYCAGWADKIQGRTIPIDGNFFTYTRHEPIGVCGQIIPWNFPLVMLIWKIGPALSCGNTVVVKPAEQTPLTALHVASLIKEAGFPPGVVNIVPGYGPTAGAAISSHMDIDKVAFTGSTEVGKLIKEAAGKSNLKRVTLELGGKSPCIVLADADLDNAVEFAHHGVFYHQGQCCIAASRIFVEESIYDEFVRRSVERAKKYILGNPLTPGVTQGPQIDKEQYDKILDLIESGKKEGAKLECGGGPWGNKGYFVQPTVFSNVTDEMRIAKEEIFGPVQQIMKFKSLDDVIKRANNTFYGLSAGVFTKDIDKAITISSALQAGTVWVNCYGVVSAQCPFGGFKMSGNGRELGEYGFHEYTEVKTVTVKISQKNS
Numbers without * were called inactive; ? = inconclusive; nt = no result given; [ ] = another dose, or the depositor's remark. The list is not random: actives were taken first. Their share in the collection is about 8.9%. Unless noted, the call rests on the fitted dose curve; in most records, active means well fitted curve in the direction sought with a large enough effect; inconclusive means small, poorly fitted or top-dose-only effect, or another doubt; inactive means no such curve, though single readings can be large; an effect the other way counts as inactive or inconclusive. Unless noted, on the % scale 0 is the no-effect control and ±100 the full control effect.

SMILES	IMPase cell inh	12-hLO inh	NPSR antag	HPGD block	IMPase Li cell	ALDH1A1 block
COc1cccc(CS(=O)(=O)c2nnnn2-c2ccccc2)c1	nt	nt	nt	-15.1%	16.4%	1µM*
CN(C)S(=O)(=O)c1cccc(NC(=S)Nc2ccc3cn[nH]c3c2)c1	nt	nt	4.1%	nt	5.9%	22.4µM*
CCCc1cc(C(=O)Nc2sc3c(c2C#N)CCC3)no1	7.6	-6.9%	-2.2%	28.2µM*	4.6%	11.2µM*
CC(=O)Nc1ccc(NC(=O)Nc2cccc(C)c2C)cc1	nt	nt	7.6%	nt	4.2%	0.0%
COc1cc(C=O)ccc1OCc1ccc(Cl)nc1	nt	nt	5.3%	nt	-0.7%	5.01µM*
CCOc1cc(/C=C2\C(=O)N(c3nc(-c4ccc(Br)cc4)cs3)N=C2c2ccccc2)ccc1O	-3.9	?	10µM*	?	16.6%[38.3 µM]	?
CN(c1ccc(C(=O)N2CCCCC2)cc1)S(=O)(=O)c1ccccc1	11.3	-4.2%	6.6%[46.1 µM]	0.447µM*	25.0%[38.3 µM]	1.8%
N#C/C(=C\c1c(N(Cc2ccccc2)Cc2ccccc2)nc2ccccn2c1=O)C(N)=O	6.3	-25.4%	?	-3.6%	-0.2%	?
CCCCCCS(=O)[C@H]1CS(=O)(=O)C[C@@H]1S(=O)CCCCCC (stereo partly specified)	-9.0	-7.8%	3.8%[46.1 µM]	12.6µM*	6.5%[38.3 µM]	?
C=CCn1c(Cc2cccc3ccccc23)n[nH]c1=S	nt	-5.3%	0.6%	28.2µM*	18.8%	-7.9%
Cc1ccc(S(=O)(=O)N(C)C)cc1NC(=O)c1ccncc1	nt	nt	12.4%	nt	1.4%	?
CC1CCCCN1CC(=O)Nc1ccc(N2CCCCCC2)cc1 (stereo unspecified)	nt	nt	22.0%	nt	29.5%	20µM*
Cc1ccc(-c2nc3cc(NC(=O)C(C)C)ccc3o2)cc1	-5.3	24.7%	?	?	-12.8%[38.3 µM]	?
COc1ccccc1NC(=O)COC(=O)c1c[nH]c(=O)[nH]c1=O	nt	nt	7.7%	nt	nt	nt
CCOC(=O)c1ccc(NC(=S)NNC(=O)C2(C)CC2(Cl)Cl)cc1 (stereo unspecified)	5.5	-3.1%	-3.5%	28.2µM*	5.3%	10µM*
Cc1c(NC(=S)Nc2ccccc2C(F)(F)F)cccc1[N+](=O)[O-]	-6.2	5.4%	7.0%[46.1 µM]	nt	nt	22.4µM*
O=C1NC2=C(C(=O)c3ccccc32)C(c2ccccc2)N1 (stereo unspecified)	0.0	-6.6%	-16.6%[46.1 µM]	-23.7%	-14.0%[38.3 µM]	15.8µM*
Cc1ccc(NC(=O)/C(=C\c2ccc([N+](=O)[O-])cc2)NC(=O)c2ccccc2)cc1	1.7	-9.9%	-8.8%[46.1 µM]	-10.2%	17.2%[38.3 µM]	-5.7%
COc1ccc(-c2nc3cnc(N4CCNCC4)nc3n(C)c2=O)cc1	nt	-4.7%	nt	?	0.2%	?
O=C(CN1C(=O)c2ccccc2C1=O)Nc1ccccc1F	5.8	-4.7%	-10.0%[46.1 µM]	-2.5%	-2.6%[38.3 µM]	-4.4%
CCN(CC)c1ccc(C2CC(=O)Nc3cc(OC)c(OC)cc32)cc1 (stereo unspecified)	9.4	-5.4%	-6.5%[46.1 µM]	-10.5%	6.9%[38.3 µM]	12.6µM*
O=C(/C=C(\O)c1ccccc1)c1ccccc1O	nt	5.7%	nt	20µM*	4.8%	2.0%
O=c1c(Cc2ccc(F)cc2)c(O)ccn1C1CC1	5.7[1.84 µM]	1.5%	21.1%[46.1 µM]	-12.7%	15.7%[38.3 µM]	3.3%
CC1CCC2(CC1)NC(=O)N(NC(=O)CCl)C2=O (stereo unspecified)	nt	nt	13.6%	nt	3.4%	-4.7%
C/C=C/C=C/C(=O)OC(C)C(=O)Nc1cc([N+](=O)[O-])ccc1OC (stereo unspecified)	nt	nt	-15.3%	nt	2.9%	?
C=CC(=O)N=c1sc2ccccc2n1-c1ccccc1	nt	nt	-16.2%	nt	20.8%	0.224µM*
CC(NC(=O)C1CCC1)c1ccc2c(c1)OCO2 (stereo unspecified)	2.5	-3.4%	-5.3%[46.1 µM]	20µM*	16.6%[38.3 µM]	8.6%
CCOC(=O)c1ccccc1NC(=O)CN(c1ccccc1)S(=O)(=O)N(C)C	?	-4.8%	-29.5%[46.1 µM]	-4.7%	21.4%[38.3 µM]	28.2µM*
Cc1ccc(CN(c2ccc(C(=O)Nc3ccc4c(c3)OCO4)cc2)S(C)(=O)=O)cc1	5.9	-0.4%	?	-14.0%	18.4%[38.3 µM]	?
